# In PubChem BioAssay:
# Assay: probe aNOTCH2 binding on compound microarray – biochemical, small-molecule microarray, 635/667 nm fluorescence, primary screen (AID 1121);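 also: score merges feature fluorescence read at 667 nm with its signal to noise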
# Conditions: higher = more signal
row,SMILES,composite z-score
1,C=CCN1C(=O)[C@@]2(Cc3ccccc31)N=C(c1ccc(OCCCO)cc1)O[C@H]2c1ccccc1,0.125
2,CN(C)CCCCCCNC(=O)[C@H]1C[C@H]2C(=O)N[C@@H](CCCCN)C(=O)N2[C@H]1c1cccc(OCCO)c1,0.986
3,COc1cc2c(cc1OC)CN(C(=O)[C@H]1[C@@H]3C(=O)O[C@@H](c4ccccc4)[C@@H](c4ccccc4)N3[C@@H](c3ccc(O)cc3)[C@]13C(=O)Nc1ccccc13)CC2,0.0481
4,C=CC1(C(=O)OC)CC=C(C(=O)OC)CC1 (stereo unspecified),-0.0661
5,CCCC=C(CCC)[C@@H](NC(=O)c1cccs1)c1ccc(C(F)(F)F)cc1,-0.0027
6,C=CCNC(=O)[C@@H]1[C@H]2C(=O)O[C@H](c3ccccc3)[C@H](c3ccccc3)N2[C@H](c2ccccc2OCCO)[C@@]12C(=O)N(C(=O)OCCOC)c1ccccc12,-0.0878
7,COC(=O)C[C@H]1O[C@]2(C(=O)N(C)c3ccccc32)[C@@H](C)[C@@H]1[Si](C)(C)F,-0.161
8,C=CCOC(=O)[C@@H]1[C@H]2C(=O)O[C@H](c3ccccc3)[C@H](c3ccccc3)N2[C@H](c2ccc(OCCOC(=O)[C@@H]3C[C@@H]4C(=O)NCC(=O)N4[C@@H]3c3ccc(O)cc3)cc2)[C@@]12C(=O)Nc1ccc(I)cc12,-0.108
9,COc1ccc(CCNC(=O)[C@@]2(C)c3ccccc3C(=O)N(C(C)C)[C@H]2c2ccc(CO)cc2)cc1,-0.151
10,C=C(CC1([C@@H](NP(=O)(c2ccccc2)c2ccccc2)[C@H]2C[C@@H]2CCCC)CC1)c1ccccc1,0.17
11,COC(=O)[C@H](Cc1ccccc1)N1CC2=C[C@@H](C3CC3)n3c(=O)n(C)c(=O)n3[C@H]2[C@@H]1[C@@H](O)Cc1ccccc1,-0.115
12,C=C(/C(=C/C[C@H](OC(C)=O)c1ccc(CO)o1)c1cc(C(=O)OC)ccc1OC)C(C)C,-0.148
13,[N-]=[N+]=Nc1ccccc1[C@H]1OC(c2ccc(OCCCO)cc2)=N[C@@]1(CCS(=O)(=O)c1ccccc1)C(N)=O,0.113
14,COc1cc2c(cc1OC)CN(C(=O)[C@@H]1[C@H]3C(=O)O[C@H](c4ccccc4)[C@H](c4ccccc4)N3[C@H](c3ccccc3OCCO)[C@@]13C(=O)Nc1ccc(C#CCCO)cc13)CC2,-0.0878
15,C[N+](C)(C)CCCCNC(=O)[C@@H]1C[C@@H]2C(=O)N[C@@H](Cc3ccccc3)C(=O)N2[C@@H]1c1cccc(OCCO)c1,-0.199
16,COCCOC(=O)N1C(=O)[C@@]2(c3cc(C#CCC(C(=O)OC)C(=O)OC)ccc31)[C@H](C(=O)Nc1nc3ccccc3s1)[C@H]1C(=O)O[C@H](c3ccccc3)[C@H](c3ccccc3)N1[C@@H]2c1ccccc1OCCO,-0.0956
17,CCC[C@@H]1C[C@@]1(CCC)[C@@H](NS(=O)(=O)c1cccc2cccnc12)c1ccc(Cl)cc1,-0.106
18,C=CCNC(=O)[C@@H]1[C@H]2C(=O)O[C@H](c3ccccc3)[C@H](c3ccccc3)N2[C@H](c2ccc(O)cc2)[C@@]12C(=O)N(C(=O)OCCOC)c1ccc(C#CCNC(N)=O)cc12,-0.0393
19,COCCOC(=O)N1C(=O)[C@@]2(c3cc(C#CCCO)ccc31)[C@H](C(=O)N1CCCCCCC1)[C@H]1C(=O)O[C@H](c3ccccc3)[C@H](c3ccccc3)N1[C@@H]2c1ccc(OCCO)cc1,0.833
20,COC(=O)[C@@]1(CCC(=O)OC(C)(C)C)N=C(c2ccc(OCCCO)cc2)O[C@H]1c1ccccc1N=[N+]=[N-],-0.127
21,CCCCCN1CC=CC23O[C@@H]4/C=C\CCC(C)OC(=O)C4[C@H]2C(=O)N(C(C)CO)[C@@H]3C1=O (stereo partly specified),-0.14
22,Cc1ccc(S[C@]2(C(=O)NC3CC3)CC(=O)N(Cc3ccccc3)[C@@H]2c2ccc(CO)cc2I)cc1,0.0012
23,O=C1NC(=O)C2C1C=CC(C(O)c1cccs1)N2Nc1ccc(Cl)cc1Cl (stereo unspecified),0.181
24,C=CCC(OC(C)=O)[C@@H]1[C@@H](N(Cc2ccc(-c3ccccc3)cc2)C(=O)c2cccc3ccccc23)c2cc(OCCCO)ccc2N1C(=O)c1ccc(-c2ccccc2)cc1 (stereo partly specified),-0.0783
25,CCOC(=O)C[C@H]1[C@H](OC(=O)c2ccc(C(=O)c3ccccc3)cc2)[C@@H](NC(=O)c2ccccc2)c2cc(OCCCO)ccc2N1C(=O)c1ccc2ccccc2n1,-0.0187
26,COc1cc2c(cc1O)C(C1CC1)N(Cc1sc3ccccc3c1Cl)CC2 (stereo unspecified),-0.0984
